# Results as given in PubChem BioAssay (NCATS).
# Inconclusive results are not listed. Where a call stands in place of a potency, no number is given. Calls of active or inactive are those of the source. Unless noted, calls follow the shape of the dose curve; as a rule, active = well fitted curve in the direction sought with a large enough effect; inconclusive = small, poorly fitted or top-dose-only effect, or another doubt; inactive = no such curve, though single readings can be large; an effect the other way counts as inactive or inconclusive.
# What was measured:
# [1] = Cell Viability - LYMP2-001 (AID 921);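 also: cells exposed to compound for 24 h at 37 °C; nearly all actives have a fitted effect of over 70% in size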; also: potency is read from the fitted curve at half-maximal effect
# How it was run: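 A lymphoblastoid cell line of human origin was treated with library compounds across a concentration series for 24 hours, and viable cell number was estimated from ATP-driven luciferase light output. Hill modeling gave AC50.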
# [2] = Confirmation and Secondary Assay for Modulators of Hemoglobin Beta Chain Splicing at IVS2 705 locus (AID 930); also: potency is read from the fitted curve at half-maximal effect
# How it was run: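 HeLa cells stably carrying EGFP interrupted by mutant beta-globin IVS2-705 intron (CMV-driven) were seeded at 500 cells/well, treated next day with compound for 2 days at 37C; corrected splicing restores EGFP, read as total peak GFP intensity per well.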
# [3] = MultiTox-Fluor Cytotoxicity Assay - LYMP1-001 - Dead Cells (AID 946); also: potency is read from the fitted curve at half-maximal effect
# How it was run: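 AC50 from Hill fit of concentration-response; data normalized to DMSO (basal) and 15 uM tetraoctylammonium bromide (100%). LYMP1-001 lymphoblastoid cells, 2500/well, 16 hr compound at 37 C; dead-cell protease fluorescence, Ex/Em 485/520.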
# [4] = MultiTox-Fluor Cytotoxicity Assay - LYMP1-001 - Live Cells (AID 947); also: potency is read from the fitted curve at half-maximal effect
# [5] = Cell Viability - LYMP1-002 - Assay at 16 hr (AID 948); also: potency is read from the fitted curve at half-maximal effect
# How it was run: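 In this qHTS, lymphoblastoid LYMP1-002 cells (human) receive compounds for 16 hr at 37 C. Viability is taken from CellTiter-Glo ATP luminescence, and AC50 derives from standard Hill fits.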
# [6] = MultiTox-Fluor Cytotoxicity Assay - LYMP1-002 - Dead Cells (AID 960); also: nearly all actives have a fitted effect of over 60% in size; also: potency is read from the fitted curve at half-maximal effect
# How it was run: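 Human lymphoblastoid cells (LYMP1-002), 2500/well in complete medium, were exposed to compounds for 16 hr at 37 C. Dead-cell protease activity was read as bis-AAF-R110 fluorescence (Ex/Em 485/520), normalized to DMSO and 15 uM tetraoctylammonium bromide; AC50 from Hill fits.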
# [7] = molecular target: Pyruvate kinase PKM (Homo sapiens) (UniProt P14618); experiment: qHTS Assay for Activators of Human Muscle Pyruvate Kinase (AID 954; active = well fitted curve in the direction sought with a large enough effect, not every such curve was filed as active)
# Sequence of Pyruvate kinase PKM (Homo sapiens) (P14618 whole entry, looked up): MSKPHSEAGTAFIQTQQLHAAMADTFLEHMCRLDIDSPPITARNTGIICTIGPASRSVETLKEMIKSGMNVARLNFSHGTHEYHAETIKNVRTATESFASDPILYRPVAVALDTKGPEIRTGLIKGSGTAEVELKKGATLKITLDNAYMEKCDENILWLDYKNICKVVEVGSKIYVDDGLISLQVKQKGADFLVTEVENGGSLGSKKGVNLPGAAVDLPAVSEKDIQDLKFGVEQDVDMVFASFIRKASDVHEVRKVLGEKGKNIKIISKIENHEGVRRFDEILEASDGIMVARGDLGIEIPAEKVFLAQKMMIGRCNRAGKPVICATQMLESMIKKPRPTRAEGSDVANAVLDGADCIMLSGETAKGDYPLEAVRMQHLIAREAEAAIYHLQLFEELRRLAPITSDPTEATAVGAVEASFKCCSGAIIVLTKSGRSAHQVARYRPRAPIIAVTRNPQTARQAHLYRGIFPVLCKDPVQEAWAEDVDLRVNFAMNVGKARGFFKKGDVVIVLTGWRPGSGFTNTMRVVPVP
# How it was run: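 Luminescence from a luciferase ATP-detection/stop reagent reported PKM2 activity. Reactions contained 0.1 nM purified human enzyme, 0.5 mM PEP, 0.1 mM ADP and 7 mM MgCl2 at pH 7.2, run 1 h at RT.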
# [8] = molecular target: Muscarinic acetylcholine receptor M1 (Rattus norvegicus) (UniProt P08482); experiment: qHTS Assay for Antagonists of Acetylcholine Muscarinic M1 Receptor: Kinetic Measurement of Intracellular Calcium Response (AID 943);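 also: Fluo-4 calcium signal as peak divided by basal fluorescence over 4 min; series mostly up to about 35 µM; nearly all actives have a fitted effect of over 75% in size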
# Sequence of Muscarinic acetylcholine receptor M1 (Rattus norvegicus) (P08482 whole entry, looked up): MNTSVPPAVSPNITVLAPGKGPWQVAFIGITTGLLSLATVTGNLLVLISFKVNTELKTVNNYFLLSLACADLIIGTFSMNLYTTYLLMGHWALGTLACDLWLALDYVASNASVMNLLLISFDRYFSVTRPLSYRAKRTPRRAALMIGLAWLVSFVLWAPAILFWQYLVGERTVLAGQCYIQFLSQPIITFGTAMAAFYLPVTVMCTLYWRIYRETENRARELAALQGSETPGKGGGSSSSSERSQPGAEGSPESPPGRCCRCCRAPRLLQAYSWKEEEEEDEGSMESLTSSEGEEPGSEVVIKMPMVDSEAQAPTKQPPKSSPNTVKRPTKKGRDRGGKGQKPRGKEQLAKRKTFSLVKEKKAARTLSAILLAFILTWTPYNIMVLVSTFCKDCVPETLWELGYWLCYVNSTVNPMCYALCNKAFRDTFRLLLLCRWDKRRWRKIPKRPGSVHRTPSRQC
# How it was run: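 CHO cells stably expressing rat M1 were loaded with no-wash Fluo-4 dye for 1 h at 37C, pre-incubated 10 min with compound, then challenged with EC80 carbachol (100 nM final); kinetic calcium read 4 min, peak/basal ratio.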
# [9] = molecular target: Muscarinic acetylcholine receptor M1 (Rattus norvegicus) (UniProt P08482); experiment: qHTS Assay for Antagonists of Acetylcholine Muscarinic M1 Receptor: Measurement of IP-One Response (AID 944); also: nearly all actives have a fitted effect of over 75% in size
# How it was run: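 CHO cells expressing rat M1 receptor, recovered overnight, were pre-incubated 10 min with compound, then stimulated 30 min with carbachol at EC80 (200 nM) in LiCl-containing buffer, pH 7.4. IP1 accumulation was read by HTRF (620/665 nm).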
smiles,measurement,setting,value
Cc1nnc(NS(=O)(=O)c2ccc(N)cc2)s1,Potency,[1],inactive
same,Potency,[2],inactive
same,Potency,[3],inactive
same,Potency,[4],inactive
same,Potency,[5],inactive
same,Potency,[6],inactive
NC(N)=NC(N)=NCCc1ccccc1,Potency,[1],inactive
same,Potency,[3],inactive
same,Potency,[4],inactive
same,Potency,[5],inactive
same,Potency,[6],inactive
Cc1cccc(Nc2ccncc2S(=O)(=O)NC(=O)NC(C)C)c1,Potency,[2],inactive
CC[C@H](C)C(=O)O[C@H]1C[C@@H](C)C=C2C=C[C@H](C)[C@H](CC[C@@H]3C[C@@H](O)CC(=O)O3)[C@H]21,Potency,[1],inactive
same,Potency,[3],inactive
same,Potency,[4],inactive
same,Potency,[5],inactive
Cc1ncc([N+](=O)[O-])n1CCO,Potency,[1],inactive
same,Potency,[2],inactive
same,Potency,[3],inactive
same,Potency,[4],inactive
same,Potency,[5],inactive
same,Potency,[6],inactive
NNC(=O)c1ccncc1,Potency,[1],inactive
same,Potency,[2],inactive
same,Potency,[3],inactive
same,Potency,[4],inactive
same,Potency,[5],inactive
same,Potency,[6],inactive
Cn1c(=O)c2c(ncn2CC(O)CO)n(C)c1=O (configuration not stated),Potency,[2],inactive
CC(=O)[C@H]1CC[C@H]2[C@@H]3CCC4=CC(=O)CC[C@]4(C)[C@H]3CC[C@]12C,Potency,[1],inactive
same,Potency,[4],inactive
same,outcome,[7],inactive
same,Potency,[6],15.8 µM (active)
CCc1cc(C(N)=S)ccn1,Potency,[1],inactive
same,Potency,[2],inactive
same,Potency,[3],inactive
same,Potency,[4],inactive
same,Potency,[5],inactive
same,Potency,[6],inactive
COc1ccc2cc3[n+](cc2c1OC)CCc1cc2c(cc1-3)OCO2,Potency,[1],39.8 µM (active)
same,Potency,[2],inactive
same,Potency,[3],inactive
same,Potency,[5],inactive
COc1ccc(C(=O)CC(=O)c2ccc(C(C)(C)C)cc2)cc1,Potency,[2],inactive
COC(=O)Nc1nc2ccc(Sc3ccccc3)cc2[nH]1,Potency,[2],inactive
CC1=NN(c2ccccc2)C(=O)C1,Potency,[1],inactive
same,Potency,[2],inactive
same,Potency,[3],inactive
same,Potency,[5],inactive
same,Potency,[6],inactive
CN1CCCC(n2nc(Cc3ccc(Cl)cc3)c3ccccc3c2=O)CC1 (configuration not stated),Potency,[2],inactive
COC(=O)Nc1nc2ccc(C(=O)c3ccccc3)cc2[nH]1,Potency,[2],inactive
NS(=O)(=O)c1cc2c(cc1Cl)NC(C(Cl)Cl)NS2(=O)=O (configuration not stated),Potency,[2],inactive
Cc1noc(NS(=O)(=O)c2ccc(N)cc2)c1C,Potency,[1],inactive
same,Potency,[2],inactive
same,Potency,[3],inactive
same,Potency,[4],inactive
same,Potency,[5],inactive
same,Potency,[6],inactive
CC(=O)CC(c1ccccc1)c1c(O)c2ccccc2oc1=O (configuration not stated),Potency,[2],inactive
CCCCS(=N)(=O)CCC(N)C(=O)O (configuration not stated),Potency,[2],inactive
Cc1ccnc2c1NC(=O)c1cccnc1N2C1CC1,Potency,[1],inactive
same,Potency,[3],inactive
same,Potency,[4],inactive
same,Potency,[5],inactive
same,Potency,[6],inactive
Cc1cc(NS(=O)(=O)c2ccc(N)cc2)no1,Potency,[1],inactive
same,Potency,[2],inactive
same,Potency,[3],inactive
same,Potency,[4],inactive
same,Potency,[5],inactive
same,Potency,[6],inactive
O=C(O)c1cc(=O)[nH]c(=O)[nH]1,Potency,[1],inactive
same,Potency,[3],inactive
same,Potency,[4],inactive
same,Potency,[5],inactive
same,Potency,[6],inactive
COc1cnc(NS(=O)(=O)c2ccc(N)cc2)nc1,Potency,[2],inactive
O=c1oc2c(O)c(O)cc3c(=O)oc4c(O)c(O)cc1c4c23,Potency,[2],10 µM (active)
CN(C)c1ccc(C(=C2C=CC(=[N+](C)C)C=C2)c2ccc(N(C)C)cc2)cc1,Potency,[1],1.26 µM (active)
same,Potency,[2],inactive
same,Potency,[3],12.6 µM (active)
same,Potency,[4],25.1 µM (active)
same,Potency,[5],6.31 µM (active)
same,Potency,[6],3.98 µM (active)
C[C@]12C=CC(=O)C=C1CC[C@@H]1[C@@H]2C(=O)C[C@@]2(C)[C@H]1CC[C@]2(O)C(=O)CO,Potency,[1],inactive
same,Potency,[3],inactive
same,Potency,[4],inactive
same,Potency,[5],inactive
same,Potency,[6],inactive
CCCCOc1ccc(CC(=O)NO)cc1,Potency,[2],inactive
CN(C)CCc1c[nH]c2ccc(CS(=O)(=O)N3CCCC3)cc12,Potency,[2],inactive
CNS(=O)(=O)Cc1ccc2[nH]cc(CCN(C)C)c2c1,Potency,[2],inactive
CCn1cc(C(=O)O)c(=O)c2cc(F)c(N3CCNCC3)nc21,Potency,[2],inactive
O=C(N[C@H](CO)[C@H](O)c1ccc([N+](=O)[O-])cc1)C(Cl)Cl,Potency,[1],inactive
same,Potency,[3],inactive
same,Potency,[4],inactive
same,Potency,[5],inactive
same,Potency,[6],inactive
OCc1ccc(-c2nn(Cc3ccccc3)c3ccccc23)o1,outcome,[8],inactive
Cc1ccc(S(=O)(=O)N[C@@H](Cc2ccccc2)C(=O)CCl)cc1,outcome,[8],inactive
same,outcome,[9],inactive
N[C@@H](Cc1ccc(O)c(O)c1)C(=O)O,outcome,[9],inactive
N=C(N)c1ccc(OCCCCCOc2ccc(C(=N)N)cc2)cc1,Potency,[3],inactive
same,Potency,[4],inactive
same,Potency,[5],inactive
same,Potency,[6],inactive
